Measurements: the supplement of paper PMC11732987, “Enantioselective OTUD7B fragment discovery through chemoproteomics screening and high-throughput optimisation” (Communications Chemistry, 2025)

Tests used:
Test in all cases: log2 ratio of Biotin-Ahx-Ub-VS probe labelling (fragment/DMSO); higher = less target engagement (more negative = stronger competition), active = hit call of the paper (q ≤ 0.05, log2 ratio ≤ -1)
Settings in all cases: compound concentration: 200 uM; treatment time: 3 h
[1] = target: T1, USP19 (UniProt O94966)
T1 sequence (whole entry): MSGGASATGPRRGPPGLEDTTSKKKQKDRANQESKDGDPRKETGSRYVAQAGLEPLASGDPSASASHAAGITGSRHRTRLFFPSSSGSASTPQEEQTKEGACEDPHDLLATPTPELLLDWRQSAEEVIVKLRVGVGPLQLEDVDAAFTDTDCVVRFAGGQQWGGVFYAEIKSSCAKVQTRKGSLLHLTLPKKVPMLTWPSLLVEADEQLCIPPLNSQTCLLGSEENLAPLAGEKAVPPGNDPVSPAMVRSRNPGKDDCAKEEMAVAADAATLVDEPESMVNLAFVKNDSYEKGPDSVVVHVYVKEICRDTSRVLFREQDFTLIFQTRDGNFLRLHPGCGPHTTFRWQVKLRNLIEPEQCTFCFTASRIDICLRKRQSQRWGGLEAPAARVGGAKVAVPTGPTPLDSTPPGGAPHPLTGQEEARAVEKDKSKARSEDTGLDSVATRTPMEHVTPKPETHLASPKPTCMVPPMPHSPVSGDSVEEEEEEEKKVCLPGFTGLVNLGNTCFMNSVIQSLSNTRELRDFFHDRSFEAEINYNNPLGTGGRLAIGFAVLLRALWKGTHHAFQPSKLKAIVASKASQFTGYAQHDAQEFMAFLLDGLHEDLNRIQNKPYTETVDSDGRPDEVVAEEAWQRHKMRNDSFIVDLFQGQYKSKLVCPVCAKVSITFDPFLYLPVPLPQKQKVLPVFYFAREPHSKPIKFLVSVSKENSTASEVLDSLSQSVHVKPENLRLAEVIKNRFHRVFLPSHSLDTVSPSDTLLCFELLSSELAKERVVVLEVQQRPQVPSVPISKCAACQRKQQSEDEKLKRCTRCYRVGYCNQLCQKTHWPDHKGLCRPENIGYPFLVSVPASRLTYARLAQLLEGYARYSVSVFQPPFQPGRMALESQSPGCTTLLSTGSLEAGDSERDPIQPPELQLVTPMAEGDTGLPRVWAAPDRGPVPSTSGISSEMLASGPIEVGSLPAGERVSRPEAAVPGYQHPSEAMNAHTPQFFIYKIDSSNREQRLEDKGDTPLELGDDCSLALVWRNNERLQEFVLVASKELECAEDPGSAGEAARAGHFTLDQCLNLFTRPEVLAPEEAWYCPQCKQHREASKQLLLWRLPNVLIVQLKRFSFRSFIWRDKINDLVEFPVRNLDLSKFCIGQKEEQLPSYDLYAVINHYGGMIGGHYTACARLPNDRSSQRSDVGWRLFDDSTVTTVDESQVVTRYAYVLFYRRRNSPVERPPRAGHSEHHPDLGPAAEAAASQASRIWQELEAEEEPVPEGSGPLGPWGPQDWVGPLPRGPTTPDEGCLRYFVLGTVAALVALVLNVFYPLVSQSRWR
Outline: (§1)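 HEK293T lysate, 495 µg per sample in Tris/CHAPS/IGEPAL buffer with protease inhibitors, was treated in triplicate with fragment at 200 µM or vehicle for 3 h and then with Biotin-Ahx-Ub-VS at 0.5 µM final for 1 h. Labelled DUBs were NeutrAvidin-enriched, digested with LysC and trypsin, and run by diaPASEF LC-MS/MS. Spectronaut label-free quantities were global-median-normalised, and values are average log2 fragment/vehicle ratios by unpaired t-test on proteins with ≥2 unique peptides.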

[2] = target: T2, USP22 (UniProt Q9UPT9)
T2 sequence (whole entry): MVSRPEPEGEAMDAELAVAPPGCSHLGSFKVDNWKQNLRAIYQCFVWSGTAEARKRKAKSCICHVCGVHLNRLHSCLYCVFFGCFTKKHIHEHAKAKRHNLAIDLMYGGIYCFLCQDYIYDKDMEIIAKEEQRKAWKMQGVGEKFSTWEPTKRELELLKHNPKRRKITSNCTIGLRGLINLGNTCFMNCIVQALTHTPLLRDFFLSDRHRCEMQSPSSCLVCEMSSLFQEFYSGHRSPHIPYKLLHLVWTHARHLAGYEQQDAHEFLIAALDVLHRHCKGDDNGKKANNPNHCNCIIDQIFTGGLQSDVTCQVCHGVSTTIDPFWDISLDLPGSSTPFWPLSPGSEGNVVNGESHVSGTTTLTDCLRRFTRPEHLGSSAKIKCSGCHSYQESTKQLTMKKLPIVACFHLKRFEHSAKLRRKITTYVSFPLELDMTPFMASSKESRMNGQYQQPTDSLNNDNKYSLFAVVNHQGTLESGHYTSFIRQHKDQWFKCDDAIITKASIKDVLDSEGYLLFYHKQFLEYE
Outline: as §1

[3] = target: USP24 (UniProt Q9UPU5)
Outline: as §1

[4] = target: T3, USP25 (UniProt Q9UHP3)
T3 sequence (whole entry): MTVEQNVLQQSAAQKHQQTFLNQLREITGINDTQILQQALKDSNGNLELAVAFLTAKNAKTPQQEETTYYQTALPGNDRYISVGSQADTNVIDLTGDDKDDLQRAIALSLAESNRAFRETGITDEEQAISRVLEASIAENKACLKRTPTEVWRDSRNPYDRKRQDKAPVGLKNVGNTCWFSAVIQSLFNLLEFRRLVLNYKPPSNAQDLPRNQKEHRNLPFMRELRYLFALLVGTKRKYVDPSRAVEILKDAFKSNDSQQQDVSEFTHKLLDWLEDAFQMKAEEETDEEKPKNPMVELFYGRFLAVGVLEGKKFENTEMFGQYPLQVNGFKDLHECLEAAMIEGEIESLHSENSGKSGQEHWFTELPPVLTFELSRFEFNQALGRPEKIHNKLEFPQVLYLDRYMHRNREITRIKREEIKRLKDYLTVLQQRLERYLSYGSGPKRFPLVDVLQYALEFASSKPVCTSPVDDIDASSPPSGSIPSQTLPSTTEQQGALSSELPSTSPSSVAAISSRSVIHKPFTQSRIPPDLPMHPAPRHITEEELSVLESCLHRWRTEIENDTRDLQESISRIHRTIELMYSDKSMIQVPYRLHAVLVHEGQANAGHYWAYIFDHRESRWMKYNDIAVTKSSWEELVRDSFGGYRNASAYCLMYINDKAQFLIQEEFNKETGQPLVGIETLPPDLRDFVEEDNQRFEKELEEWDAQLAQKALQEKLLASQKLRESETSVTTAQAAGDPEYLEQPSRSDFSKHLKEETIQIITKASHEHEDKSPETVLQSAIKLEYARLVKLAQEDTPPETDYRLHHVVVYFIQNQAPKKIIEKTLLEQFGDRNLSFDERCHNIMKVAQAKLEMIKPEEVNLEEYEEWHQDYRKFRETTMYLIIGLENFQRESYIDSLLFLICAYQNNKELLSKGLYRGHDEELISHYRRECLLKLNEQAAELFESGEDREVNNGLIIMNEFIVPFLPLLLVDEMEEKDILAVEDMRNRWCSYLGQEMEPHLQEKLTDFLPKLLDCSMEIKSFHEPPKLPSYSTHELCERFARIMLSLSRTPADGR
Outline: as §1

[5] = target: T4, USP28 (UniProt Q96RU2)
T4 sequence (whole entry): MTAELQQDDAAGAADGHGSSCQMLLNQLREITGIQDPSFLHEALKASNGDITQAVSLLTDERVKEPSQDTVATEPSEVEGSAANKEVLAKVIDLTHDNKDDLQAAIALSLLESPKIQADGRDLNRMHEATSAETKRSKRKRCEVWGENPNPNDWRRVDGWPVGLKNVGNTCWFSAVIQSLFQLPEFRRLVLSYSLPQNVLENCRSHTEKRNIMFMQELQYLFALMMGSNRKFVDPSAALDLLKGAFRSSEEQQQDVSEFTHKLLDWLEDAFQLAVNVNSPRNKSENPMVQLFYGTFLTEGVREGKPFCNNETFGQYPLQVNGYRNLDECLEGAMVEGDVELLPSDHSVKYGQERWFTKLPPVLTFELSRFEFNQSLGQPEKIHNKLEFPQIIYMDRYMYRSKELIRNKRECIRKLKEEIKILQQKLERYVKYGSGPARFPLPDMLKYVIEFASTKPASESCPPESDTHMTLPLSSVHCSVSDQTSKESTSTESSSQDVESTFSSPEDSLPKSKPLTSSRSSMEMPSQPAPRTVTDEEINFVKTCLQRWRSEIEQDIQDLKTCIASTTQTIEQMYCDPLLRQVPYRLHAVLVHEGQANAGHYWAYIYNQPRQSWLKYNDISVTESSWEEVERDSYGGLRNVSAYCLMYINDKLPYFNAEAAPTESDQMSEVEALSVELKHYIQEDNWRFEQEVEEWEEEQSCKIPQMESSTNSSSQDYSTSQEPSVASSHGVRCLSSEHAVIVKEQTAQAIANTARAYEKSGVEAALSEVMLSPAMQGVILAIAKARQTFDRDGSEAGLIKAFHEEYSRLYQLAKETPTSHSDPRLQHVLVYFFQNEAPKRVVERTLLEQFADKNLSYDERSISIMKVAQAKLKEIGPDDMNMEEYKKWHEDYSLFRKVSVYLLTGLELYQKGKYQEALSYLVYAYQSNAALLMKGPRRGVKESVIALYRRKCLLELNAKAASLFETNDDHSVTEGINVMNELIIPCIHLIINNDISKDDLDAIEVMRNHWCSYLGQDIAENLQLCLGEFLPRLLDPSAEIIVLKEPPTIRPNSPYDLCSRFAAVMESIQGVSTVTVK
Outline: as §1

Measured: log2 ratio of Biotin-Ahx-Ub-VS probe labelling

Sequence of USP24 (Q9UPU5 whole entry): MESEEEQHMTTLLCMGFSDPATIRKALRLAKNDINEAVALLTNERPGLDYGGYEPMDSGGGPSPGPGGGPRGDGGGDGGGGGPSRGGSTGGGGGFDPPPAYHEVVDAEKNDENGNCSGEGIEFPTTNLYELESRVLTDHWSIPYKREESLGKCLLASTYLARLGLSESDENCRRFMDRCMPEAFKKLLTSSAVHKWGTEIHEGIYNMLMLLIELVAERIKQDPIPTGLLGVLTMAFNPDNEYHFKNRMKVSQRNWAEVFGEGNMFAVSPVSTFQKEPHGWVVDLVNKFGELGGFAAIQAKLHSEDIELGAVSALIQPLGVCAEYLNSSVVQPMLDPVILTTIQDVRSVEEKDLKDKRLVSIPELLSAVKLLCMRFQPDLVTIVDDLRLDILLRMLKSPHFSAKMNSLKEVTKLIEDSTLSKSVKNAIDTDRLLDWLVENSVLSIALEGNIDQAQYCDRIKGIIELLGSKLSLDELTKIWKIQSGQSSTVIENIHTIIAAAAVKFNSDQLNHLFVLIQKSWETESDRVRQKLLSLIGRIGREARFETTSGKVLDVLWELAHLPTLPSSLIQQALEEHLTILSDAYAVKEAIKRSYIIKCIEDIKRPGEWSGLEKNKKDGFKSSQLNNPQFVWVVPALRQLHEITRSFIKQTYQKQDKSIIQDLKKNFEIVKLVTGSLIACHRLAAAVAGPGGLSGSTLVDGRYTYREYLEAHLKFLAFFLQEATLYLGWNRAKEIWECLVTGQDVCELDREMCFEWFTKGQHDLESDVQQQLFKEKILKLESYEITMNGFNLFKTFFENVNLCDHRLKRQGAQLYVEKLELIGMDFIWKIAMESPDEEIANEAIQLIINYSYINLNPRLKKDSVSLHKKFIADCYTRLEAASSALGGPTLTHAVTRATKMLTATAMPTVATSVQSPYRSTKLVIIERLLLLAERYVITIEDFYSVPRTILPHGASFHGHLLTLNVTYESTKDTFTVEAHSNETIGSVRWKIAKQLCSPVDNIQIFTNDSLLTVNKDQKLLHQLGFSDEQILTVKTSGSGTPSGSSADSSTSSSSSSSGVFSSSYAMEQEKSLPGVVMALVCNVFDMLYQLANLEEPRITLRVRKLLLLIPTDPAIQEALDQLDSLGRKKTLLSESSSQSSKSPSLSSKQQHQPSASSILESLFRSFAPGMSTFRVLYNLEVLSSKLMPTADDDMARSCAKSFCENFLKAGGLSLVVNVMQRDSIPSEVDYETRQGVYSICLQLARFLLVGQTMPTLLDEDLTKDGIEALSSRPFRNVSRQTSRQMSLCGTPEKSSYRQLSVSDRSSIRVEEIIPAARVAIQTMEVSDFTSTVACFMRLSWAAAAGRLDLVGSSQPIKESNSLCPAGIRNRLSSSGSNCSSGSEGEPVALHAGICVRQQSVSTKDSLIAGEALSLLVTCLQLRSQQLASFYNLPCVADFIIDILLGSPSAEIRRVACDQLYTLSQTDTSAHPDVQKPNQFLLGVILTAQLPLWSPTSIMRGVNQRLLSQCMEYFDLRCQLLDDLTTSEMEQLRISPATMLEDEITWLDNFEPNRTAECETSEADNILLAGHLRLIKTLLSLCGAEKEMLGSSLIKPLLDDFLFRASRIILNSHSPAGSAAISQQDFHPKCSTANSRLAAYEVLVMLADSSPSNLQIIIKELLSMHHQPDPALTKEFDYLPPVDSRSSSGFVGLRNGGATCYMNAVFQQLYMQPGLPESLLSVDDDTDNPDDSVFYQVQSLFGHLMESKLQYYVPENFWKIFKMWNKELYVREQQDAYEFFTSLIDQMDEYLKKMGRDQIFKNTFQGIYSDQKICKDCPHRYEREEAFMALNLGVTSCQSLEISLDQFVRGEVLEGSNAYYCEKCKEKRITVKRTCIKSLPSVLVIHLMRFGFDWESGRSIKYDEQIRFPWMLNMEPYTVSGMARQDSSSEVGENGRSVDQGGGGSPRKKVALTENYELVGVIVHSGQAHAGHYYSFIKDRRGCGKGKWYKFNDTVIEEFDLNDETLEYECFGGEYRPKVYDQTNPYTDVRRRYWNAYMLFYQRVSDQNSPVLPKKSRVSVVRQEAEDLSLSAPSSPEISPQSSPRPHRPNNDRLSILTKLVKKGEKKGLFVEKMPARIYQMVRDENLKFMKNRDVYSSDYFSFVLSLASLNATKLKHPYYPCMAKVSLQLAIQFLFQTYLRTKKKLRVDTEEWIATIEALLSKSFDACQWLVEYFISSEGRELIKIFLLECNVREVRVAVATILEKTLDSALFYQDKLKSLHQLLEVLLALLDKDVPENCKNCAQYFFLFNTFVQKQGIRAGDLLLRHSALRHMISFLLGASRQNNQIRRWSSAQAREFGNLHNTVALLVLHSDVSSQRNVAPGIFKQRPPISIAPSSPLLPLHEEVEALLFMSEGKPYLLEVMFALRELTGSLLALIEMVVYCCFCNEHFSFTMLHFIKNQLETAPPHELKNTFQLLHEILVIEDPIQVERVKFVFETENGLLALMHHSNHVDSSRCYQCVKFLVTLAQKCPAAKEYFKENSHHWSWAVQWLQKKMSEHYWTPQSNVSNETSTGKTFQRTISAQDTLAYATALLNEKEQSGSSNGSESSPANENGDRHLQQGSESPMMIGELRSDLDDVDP

O=C(CCl)N1CCN2C(=O)CCC2C1 (stereo not given)
inactive: [1] 0.0407 | [2] -0.0658 | [3] 0.14 | [4] -0.508 | [5] -0.38
